Laboratory results from the supplement of paper PMC9801561.
± gives the standard deviation of the averaged measurements.

Tested on: Escherichia coli Nissle 1917
Assay: area under OmniLog respiration curve over 48 h (OmniLog units x h); higher = more growth / nutrient utilisation; extreme values may be limits of the assay
Details: nutrient role: C-Source, amino acid; incubation: 48 h, 37 °C
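Wherever DuctApe activity index of respiration/growth curve (0 no growth to 9 maximum) is given: biolog PM4 phosphorus and sulfur plates, tetrazolium violet dye reduction read in the OmniLog every 15 min, kinetic curves scored by DuctApe, each plate run in triplicate.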

Structure (SMILES)	area under OmniLog respiration curve
NCC(=O)N1CCC[C@H]1C(=O)O	7860 ± 920
C[C@H](O)[C@@H](N)C(=O)O [D-Threonine]	291 ± 470
O=C(O)[C@@H]1C[C@@H](O)CN1 [Hydroxy-L-Proline]	94.1 ± 78

Same assay, conditions: nutrient role: C-Source, carbohydrate; incubation: 48 h, 37 °C

Structure (SMILES)	area under OmniLog respiration curve
OCC1(O)OC[C@@H](O)[C@H](O)[C@@H]1O (stereo partly drawn) [D-Tagatose]	6560 ± 520
CO[C@H]1O[C@H](CO)[C@H](O)[C@H](O)[C@H]1O [a-Methyl-D-Galactoside]	8070 ± 460
OC[C@@H](O)[C@@H](O)[C@H](O)[C@H](O)CO [D-Mannitol]	7850 ± 650
OC[C@@H](O)[C@@H](O[C@@H]1O[C@H](CO)[C@H](O)[C@H](O)[C@H]1O)[C@H](O)[C@@H](O)CO [D-Lactitol]	5600 ± 540
CO[C@H]1O[C@H](CO)[C@@H](O)[C@H](O)[C@@H]1O [a-Methyl-D-Mannoside]	16.9 ± 21
OC[C@H]1O[C@H](O[C@H]2O[C@H](CO)[C@@H](O)[C@H](O)[C@H]2O)[C@H](O)[C@@H](O)[C@@H]1O [D-Trehalose]	8920 ± 460
CO[C@H]1O[C@H](CO)[C@@H](O)[C@H](O)[C@H]1O [a-Methyl-D-Glucoside]	4.72
CO[C@@H]1O[C@H](CO)[C@H](O)[C@H](O)[C@H]1O [b-Methyl-D-Galactoside]	6290 ± 550
OCc1ccccc1O[C@@H]1O[C@H](CO)[C@@H](O)[C@H](O)[C@H]1O [Salicin]	4.72

Same assay, conditions: nutrient role: C-Source, carboxylic acid; incubation: 48 h, 37 °C

Structure (SMILES)	area under OmniLog respiration curve
C/C(=C/C(=O)O)C(=O)O [Citraconic acid]	4.72
O=C(O)C[C@H](O)C(=O)O [L-Malic acid]	8910 ± 230
O=C1CC[C@@H](C(=O)O)O1 [a-Hydroxyglutaric acid-g-Lactone]	4.72
O=C(O)CC(CC(=O)O)C(=O)O [Tricarballylic acid]	5.51 ± 1.4
N[C@@H](C(=O)O)[C@@H](O)[C@H](O)[C@H](O)CO [D-Glucosaminic acid]	1010 ± 670

Same assay, conditions: nutrient role: sole nitrogen source (pyruvate carbon); incubation: 48 h, 37 °C

Structure (SMILES)	area under OmniLog respiration curve
NO [Hydroxylamine]	5.62 ± 1.6
NCCN [Ethylenediamine]	4.72
N[C@@H](Cc1c[nH]c2ccccc12)C(=O)O [L-Tryptophan]	3670 ± 1500
CCCCN [N-Butylamine]	5.65 ± 1.6
Nc1[nH]cnc2ncnc1-2 [Adenine]	5810 ± 860

Same assay, conditions: nutrient role: sole phosphorus source (pyruvate carbon); incubation: 48 h, 37 °C

Structure (SMILES)	area under OmniLog respiration curve
C=C(OP(=O)(O)O)C(=O)O [Phosphoenol Pyruvate]	9270 ± 480
Nc1ccn([C@@H]2O[C@H](CO)[C@@H](OP(=O)(O)O)[C@H]2O)c(=O)n1 [Cytidine 3`-Monophosphate]	4.72
Nc1ncnc2c1ncn2[C@@H]1O[C@H](COP(=O)(O)O)[C@@H](O)[C@H]1O [Adenosine 5`-Monophosphate]	9380 ± 770
O=C(O)CP(=O)(O)O [Phosphono Acetic acid]	143 ± 120
NC(Cc1ccc(OP(=O)(O)O)cc1)C(=O)O (stereo in doubt) [O-Phospho-D-Tyrosine]	9640 ± 360
O=c1ccn([C@@H]2O[C@H](CO)[C@@H](OP(=O)(O)O)[C@H]2O)c(=O)[nH]1 [Uridine 3`-Monophosphate]	9010 ± 750
O=P(O)(O)OC(CO)CO [b-Glycerol Phosphate]	8820 ± 470
Nc1nc2c(ncn2[C@@H]2O[C@H](COP(=O)(O)O)[C@@H](O)[C@H]2O)c(=O)[nH]1 [Guanosine 5`-Monophosphate]	9210 ± 900
O=P(O)(O)O [Phosphate]	9750 ± 430

Same assay, conditions: nutrient role: sole sulfur source (pyruvate carbon); incubation: 48 h, 37 °C

Structure (SMILES)	area under OmniLog respiration curve
CSC[C@H](N)C(=O)O [S-Methyl-L-Cysteine]	17.8 ± 23
NCCS(=O)O [Hypotaurine]	7620 ± 90
C[S+]([O-])CC[C@H](N)C(=O)O (stereo partly drawn) [L-Methionine Sulfoxide]	5350 ± 130
CS(=O)(=O)O [Methane Sulfonic acid]	5490 ± 300
O=S(=O)(O)O [Sulfate]	6810 ± 400

Tested on: Escherichia coli Nissle 1917
Assay: DuctApe activity index of respiration/growth curve (0 no growth to 9 maximum) (index 0-9); higher = more growth / nutrient utilisation, active = 3 or more; extreme values may be limits of the assay
Details: nutrient role: C-Source, amino acid; incubation: 48 h, 37 °C

Structure (SMILES)	DuctApe activity index
NCC(=O)N1CCC[C@H]1C(=O)O	8 (active)
C[C@H](O)[C@@H](N)C(=O)O [D-Threonine]	0.667 (inactive)
O=C(O)[C@@H]1C[C@@H](O)CN1 [Hydroxy-L-Proline]	0 (inactive)

Same assay, conditions: nutrient role: C-Source, carbohydrate; incubation: 48 h, 37 °C

Structure (SMILES)	DuctApe activity index
OCC1(O)OC[C@@H](O)[C@H](O)[C@@H]1O (stereo partly drawn) [D-Tagatose]	7.33 (active)
CO[C@H]1O[C@H](CO)[C@H](O)[C@H](O)[C@H]1O [a-Methyl-D-Galactoside]	8 (active)
OC[C@@H](O)[C@@H](O)[C@H](O)[C@H](O)CO [D-Mannitol]	7.67 (active)
OC[C@@H](O)[C@@H](O[C@@H]1O[C@H](CO)[C@H](O)[C@H](O)[C@H]1O)[C@H](O)[C@@H](O)CO [D-Lactitol]	7 (active)
CO[C@H]1O[C@H](CO)[C@@H](O)[C@H](O)[C@@H]1O [a-Methyl-D-Mannoside]	0 (inactive)
OC[C@H]1O[C@H](O[C@H]2O[C@H](CO)[C@@H](O)[C@H](O)[C@H]2O)[C@H](O)[C@@H](O)[C@@H]1O [D-Trehalose]	8.67 (active)
CO[C@H]1O[C@H](CO)[C@@H](O)[C@H](O)[C@H]1O [a-Methyl-D-Glucoside]	0 (inactive)
CO[C@@H]1O[C@H](CO)[C@H](O)[C@H](O)[C@H]1O [b-Methyl-D-Galactoside]	7 (active)
OCc1ccccc1O[C@@H]1O[C@H](CO)[C@@H](O)[C@H](O)[C@H]1O [Salicin]	0 (inactive)
